A selection: hits, their analogues and other compounds. The true share with any hit is near 10%.
G9a inh-1: qHTS Assay for Inhibitors of Histone Lysine Methyltransferase G9a; hit rate 8.8% among 350,000; G9a H3K9 monomethylation, AlphaScreen, 2 h; Potency, µM (top dose mostly 102 µM), inactives show top-dose activity, negative = inhibition, usual class: inhibitors; Histone-lysine N-methyltransferase EHMT2 (Homo sapiens), Q96KQ7; further: potency means the concentration at half of the fitted maximal effect; on the % scale 0 is the no-effect control and ±100 the full control effect; nearly all actives have a fitted effect of over 75% in size
Target sequence (Q96KQ7 913-1193 limits assumed): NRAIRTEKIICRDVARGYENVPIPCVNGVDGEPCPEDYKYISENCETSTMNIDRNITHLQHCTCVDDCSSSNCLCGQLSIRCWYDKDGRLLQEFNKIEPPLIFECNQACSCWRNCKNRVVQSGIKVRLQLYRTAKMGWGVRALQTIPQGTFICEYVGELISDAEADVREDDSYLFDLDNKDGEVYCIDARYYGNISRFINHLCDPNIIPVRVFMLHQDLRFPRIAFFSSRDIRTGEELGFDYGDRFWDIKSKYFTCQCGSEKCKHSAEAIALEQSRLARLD
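Readings reflect AlphaScreen signal from monomethyl-H3K9 antibody detection. HMT at 20 nM; substrate b-H3K9 500 nM; cofactor SAM 20 uM; 2 h RT reaction; compounds tested as titrations in qHTS with 15 min preincubation.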
L3MBTL1 block: qHTS Assay for the Inhibitors of L3MBTL1 | AlphaScreen L3MBTL1–H3K9me1 peptide binding | Potency, µM (series often up to 57.1 µM), for the others: top-dose activity, negative = inhibition, usual class: inhibitors | hit rate 0.66% among 230,000 | AID 485360, 2010; further: potency means the concentration at half of the fitted maximal effect; on the % scale 0 is the no-effect control and ±100 the full control effect; nearly all actives have a fitted effect of over 60% in size
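AlphaScreen assay: L3MBTL1 (50 nM final) was preincubated 30 min at room temperature with biotinylated H3(1-15)K9me1 peptide (75 nM final), then 30 min with library compounds; streptavidin donor and nickel chelate acceptor beads (10 ug/mL final) added, 30 min dark.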
GLS inhibitor: qHTS for Inhibitors of Glutaminase (GLS); Glutaminase kidney isoform, mitochondrial (Homo sapiens), O94925; GLS enzymatic activity, qHTS titration; Potency, µM (top dose mostly 45.5 µM), without a hit: at the top dose activity change, negative = inhibition, actives largely listed as inhibitors; hit rate 0.21% among 410,000; AID 624170, 2012; further: potency means the concentration at half of the fitted maximal effect; on the % scale 0 is the no-effect control and ±100 the full control effect
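Compounds were pin-transferred onto hKGA, after which L-glutamine (1 mM solution) and a detection mix of glutamate oxidase, HRP and Amplex Red were added. Initial and 30 min RT fluorescence reads were collected.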
HP1b binding inh: HTS for Inhibitors of HP1-beta Chromodomain Interactions with Methylated Histone Tails; Chromobox protein homolog 1 (Homo sapiens), P83916; AlphaScreen HP1-beta / biotin-H3K9me3 peptide binding; Potency, µM (doses to about 114 µM), without a hit: top-dose activity change, negative = inhibition, most hits filed as inhibitors; hit rate 0.56% among 390,000; further: potency means the concentration at half of the fitted maximal effect; nearly all actives have a fitted effect of over 70% in size
Target sequence (P83916 whole entry, looked up): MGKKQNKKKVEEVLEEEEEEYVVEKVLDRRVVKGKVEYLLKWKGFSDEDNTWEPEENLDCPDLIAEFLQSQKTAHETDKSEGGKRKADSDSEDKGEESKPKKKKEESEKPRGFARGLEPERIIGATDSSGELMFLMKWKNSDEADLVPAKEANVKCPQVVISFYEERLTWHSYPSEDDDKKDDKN
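AlphaScreen: HP1-beta (50 nM) preformed 30 min with biotin-H3(1-18)K9me3 peptide (50 nM) in PBS pH 7.4, 0.01% Tween-20. Compound added for 30 min at RT, then streptavidin donor/nickel chelate acceptor beads (10 ug/mL) for 30 min.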
BAZ2B inh: qHTS Assay for Inhibitors of BAZ2B; AlphaScreen BAZ2B-H3K14Ac peptide displacement; Potency, µM (titrated, usually from 114 µM), for inactives: at the highest dose activity change, negative = inhibition, usual class: inhibitors; hit rate 4.4% among 360,000; AID 504333, 2011; further: potency means the concentration at half of the fitted maximal effect; on the % scale 0 is the no-effect control and ±100 the full control effect; nearly all actives have a fitted effect of over 60% in size
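In this displacement format the biotinylated H3(5-23) peptide acetylated at Lys14 serves as ligand at 50 nM, with BAZ2B at 50 nM in PBS pH 7.4 containing 0.01% Tween-20. Donor and acceptor beads are 10 ug/mL final.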
JMJD2A Tudor: qHTS Assay for Inhibitors of JMJD2A-Tudor Domain; Lysine-specific demethylase 4A (Homo sapiens), O75164; AlphaScreen JMJD2A-Tudor / H3K4me3 peptide binding; Potency, µM (series often up to 114 µM), for inactives: at the highest dose activity change, negative = inhibition, actives largely listed as inhibitors; hit rate 4.4% among 390,000; AID 504339, 2011; further: potency means the concentration at half of the fitted maximal effect; on the % scale 0 is the no-effect control and ±100 the full control effect; nearly all actives have a fitted effect of over 50% in size
JMJD2E confirm: Confirmation qHTS Assay for Inhibitors of Human Jumonji Domain Containing 2E (JMJD2E). Potency, µM (doses to about 56.8 µM), without a hit: at the highest dose activity change, negative = inhibition, usual class: inhibitors. hit rate 93% among 140. Recombinant JMJD2E, FDH-coupled NADH fluorescence (FDH is formaldehyde dehydrogenase). AID 2677, 2010. shares compounds with JMJD2A Tudor
FDH counter: Counterscreen for JMJD2E Inhibitors: qHTS Assay for Inhibitors of Formaldehyde Dehydrogenase (FDH) | AID 2680, 2010 | FDH enzyme assay, NADH fluorescence kinetic | Potency, µM (doses to about 56.7 µM), for the others: at the highest dose activity, negative = inhibition, hits mostly inhibitors | hit rate 10% among 140 | shares compounds with JMJD2A Tudor
G9a inh-2: qHTS Assay for Inhibitors of Histone Lysine Methyltransferase G9a: Hit Confirmation; shares compounds with JMJD2A Tudor; G9a H3K9 monomethylation, AlphaScreen, 2 h; Potency, µM, hits mostly inhibitors; hit rate 89% among 370; further: potency means the concentration at half of the fitted maximal effect; nearly all actives have a fitted effect of over 65% in size
Active calls of the source: *; ? = inconclusive; . = not tested or not shown; [ ] = remark or other dose. The call rests on the fitted dose curve; in most records, active means well fitted curve in the direction sought with a large enough effect; inconclusive means small, poorly fitted or top-dose-only effect, or another doubt; inactive means no such curve, though single readings can be large; an effect the other way counts as inactive or inconclusive.

SMILES	G9a inh-1	L3MBTL1 block	GLS inhibitor	HP1b binding inh	BAZ2B inh	JMJD2A Tudor	G9a inh-2	others
CCc1ccc(NC(=O)c2ccc(CN3C(=O)C(C)=C(c4ccc(C)cc4)S3(=O)=O)cc2)cc1	5.7%[59 µM]	.	-12.5%	-16.9%	-2.0%	-22.0%	.
COCc1cc(CN2CCCC2)c(O)c2ncccc12	?	10µM*	10.5%	26.6%	3.16µM*	8.91µM*	.	JMJD2E confirm=7.94µM*;FDH counter=-25.0%
O=C(NCC1(c2ccccc2)CCCC1)C(=O)Nc1cccc(Br)c1	-1.6%[59 µM]	.	-2.9%	44.6%	4.1%	12.3%	.
COC(=O)c1cc(NCc2ccc3c(c2)OCO3)ccc1N1CCOCC1	?	.	24.6%	-8.7%	?	?	12.6*
CCc1ccc(NC(=O)NCC2CCN(c3ccc(OC)cc3)C2)cc1 (configuration not stated)	?	.	14.5%	3.6%	-36.2%	-33.8%	0.893*
O=C(NCc1nnc(SCC(=O)N2CCCC2)o1)c1c(F)cccc1F	44.7%	.	-1.0%	26.1%	0.3%	4.1%	.
CCC(C)c1ccccc1NC(=O)CN(C)CCOc1ccc(Cl)cc1 (configuration not stated)	4.1%	.	2.4%	105.8%	20.2%	44.1%	.
CCOC(=O)c1ccccc1NC(=O)CSc1nc2cn(CC)nc2c(=O)n1Cc1ccc(Cl)cc1	?	.	-12.3%	26.8%	-10.6%	-8.5%	.
COc1ccccc1NC(=O)CCNS(=O)(=O)c1ccc2c(c1)CCCC(=O)N2	-19.4%[59 µM]	.	-12.6%	-14.8%	-2.9%[57.1 µM]	-18.4%	.
COc1ccc(N2CCC(CNS(=O)(=O)c3cccc(C(F)(F)F)c3)C2)cc1 (configuration not stated)	?	?	20.5%	?	10µM*	39.8µM*	0.448*
Cc1cccc(NC(=O)C2SC(=Nc3c(C)cccc3C)C(C(=O)N3CCOCC3)=C2N)c1 (configuration not stated)	1.58µM*	1.0%	2.4%	-23.1%	-8.3%	?	15.9*
O=C(CSC1=NCCS1)N1CCc2ccccc21	?	.	-0.6%	21.4%	-0.9%	14.5%	1.59*
Cc1ccc(N2NC3(CCN(C(N)=O)CC3)NC2=O)cc1	0.708µM*	3.8%	13.0%	30.7%	-19.2%	-16.7%	39.8*
CCOc1ccc(NC(=O)NCC2CCN(c3ccc(OC)cc3)C2)cc1 (configuration not stated)	1µM*	.	15.1%	-15.6%	-6.5%	-33.8%	1.12*
O=[N+]([O-])c1cccc(CN2C(COCc3ccccc3)CCC=CS2(=O)=O)c1 (configuration not stated)	.	.	.	19.2%	.	-20.0%	.
O=S(=O)(c1ccccc1Br)N1CCN(c2nc(-c3cccs3)nc3ccccc23)CC1	.	.	.	36.8%	.	-24.1%	.
Cc1cc2n(n1)SC(Nc1cccc3ccccc13)N2 (configuration not stated)	0.631µM*	-10.8%	-0.6%	-5.6%	-1.8%	50.1µM*	0.71*
CCOc1cc(CN2CCN(S(=O)(=O)c3ccc(C)cc3)CC2)ccc1OC	0.891µM*	.	-7.6%	?	50.1µM*	25.1µM*	32.4*
CCN(CC)c1ccc(NC(=O)Nc2cccc(C(C)=O)c2)cc1	1.78µM*	.	60.1%	-69.1%	31.6µM*	35.5µM*	3.17*
CCCNC(=S)Nc1ccc(S(N)(=O)=O)cc1	2.4%	-4.9%	9.2%	15.6%	0.4%	-11.3%[57.1 µM]	.
CCN(CC)c1ccc(NC(=O)COC(=O)C23CCC(=O)N2c2ccccc2S3)cc1 (configuration not stated)	?	.	8.9%	?	?	?	5.02*
CCN(CC)c1ccc(NC(=O)CN2CCN(CC(=O)Nc3ccccc3F)CC2)cc1	?	-3.6%[11.4 µM]	38.1%	-27.8%	?	?	6.31*
CN1CCC(N(C)CC(=O)Nc2cccc(Oc3ccccc3)c2)CC1	?	.	-5.4%	-18.1%	50.1µM*	6.31µM*	?
CCOC(=O)N1CCN(CCC(=O)c2ccc(Cl)cc2)CC1	?	6.7%[11.4 µM]	6.7%	18.2%	22.5%	-13.7%	.
CCOc1ccccc1CNC(=O)c1cc(-c2ccc(OC)cc2)nc2ccc(C(C)C)cc12	-1.3%[59 µM]	.	-8.9%	-3.7%	4.3%	-19.6%	.
SMILES	G9a inh-1	L3MBTL1 block	GLS inhibitor	HP1b binding inh	BAZ2B inh	JMJD2A Tudor	G9a inh-2	others
COc1ccc(CN2CCc3c([nH]c4ccccc34)C2)cc1Br	?	-4.0%	7.1%	-22.5%	14.1µM*	20µM*	5.02*
CCCC(=O)Nc1nc(C)c(-c2csc(Nc3ccccc3OC)n2)s1	?	-2.0%	11.1%	-11.4%	?	?	.
O=[N+]([O-])c1cc2c(cc1C=Nc1ccccc1)OCO2	?	-3.8%	-1.6%	-33.7%	?	?	.
O=C(NCCN1CCOCC1)NC1(C(F)(F)F)Oc2ccccc2O1	?	10.6%	0.4%	47.0%	9.3%	-2.1%	?
NC(C(=O)O)C(CC(=O)O)c1ccc(Cl)cc1 (configuration not stated)	25.7%[59 µM]	.	.	.	.	.	.
CCOC(=O)/C(C#N)=C/c1c(N2CCN(CC)CC2)nc2c(C)cccn2c1=O	?	.	-0.7%	24.0%	-3.0%	-16.0%	.
CCOc1ccc(-c2nonc2NC(=O)c2oc3cc(C)ccc3c2C)cc1	1.5%[59 µM]	.	-3.0%	39.0%	1.7%	-15.7%	.

Source: PubChem BioAssay
